Assay outcomes as filed in PubChem.
TGFb inhibitor – TGF-b pathway inhibition. HepG2 CAGA-GFP TGF-b/SMAD3 reporter, GFP fluorescence, 18 h; TGF-beta stimulated, 500 pg/mL final. Potency, µM (highest dose often 46.1 µM), inactives show top-dose activity, negative = inhibition, most hits filed as inhibitors. 410,000 compounds, 1.2% hits; note: % is set by controls: 0 for no effect and ±100 for the full control effect; nearly all actives have a fitted effect of over 65% in size
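Inhibition of TGF-beta-driven CAGA-GFP reporter expression in HEPG2 cells is measured by cellular GFP fluorescence after 18 h stimulation with 500 pg/mL recombinant TGF-beta in 1% FBS medium at 37 degrees C.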
TDP1 cell CPT – DT40-hTDP1 cell growth loss with CPT; chicken DT40 Tdp1-/-;hTDP1 cells + 20 nM CPT, ATP luminescence, 48 h; Potency, µM (top dose mostly 46.2 µM), inactives show at the top dose activity change, negative = growth inhibition, hits mostly inhibitors; 420,000 compounds, 12% hits; AID 686979; note: % is set by controls: 0 for no effect and ±100 for the full control effect; nearly all actives have a fitted effect of over 55% in size
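Chicken DT40 Tdp1-/- cells complemented with human TDP1, 400 cells/well, exposed to compounds plus 20 nM camptothecin for at least 48 h at 37 C; viability read as ATP content by CellTiter-Glo luminescence.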
HepG2 viability – HepG2 cytotoxicity, counter-screen for TGF-b inhibitors. HepG2 CAGA-GFP viability, ATP luminescence, 18 h. Potency, µM (doses to about 46.1 µM), for the others: top-dose activity change, negative = cytotoxicity, usual class: cytotoxic. 410,000 compounds, 0.76% hits. AID 588856
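CellTiter-Glo luminescence gave cytotoxicity after 18 hours at 37 degrees C. The cells were HepG2 CAGA-GFP in 1% FBS DMEM, stimulated with 500 pg/mL TGF-beta after compound addition. %Activity was normalised to no-cell wells (complete cell-killing) and DMSO (no toxicity), and curves were fitted and classified.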
DT40 TDP1 no CPT – qHTS for Inhibitors of human tyrosyl-DNA phosphodiesterase 1 (TDP1): qHTS in cells in absence of CPT. 420,000 compounds, 15% hits. DT40 Tdp1-/- hTDP1 cells, no CPT, ATP luminescence, 48 h. Potency, µM (highest dose often 46.2 µM), inactives show at the top dose activity change, negative = growth inhibition, usual class: inhibitors; note: % is set by controls: 0 for no effect and ±100 for the full control effect; nearly all actives have a fitted effect of over 55% in size
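Growth kinetics read by CellTiter-Glo luminescence after ≥48 hr at 37 °C. Cells: DT40 Tdp1-/- stably carrying human TDP1, 400 per well, compound exposure in the absence of CPT (DMSO vehicle).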
ATXN2 expr inh – ATXN2 expression inhibition; Potency, µM (doses to about 57 µM), for inactives: top-dose activity change, negative = inhibition, actives largely listed as inhibitors; 360,000 compounds, 0.72% hits; HEK-293 ATXN2-luciferase reporter, luminescence, 24 h; note: % is set by controls: 0 for no effect and ±100 for the full control effect; nearly all actives have a fitted effect of over 55% in size
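ATXN2-luciferase reporter cells (luciferase flanked by upstream and downstream ATXN2 gene portions) were treated 24 h at 37 °C with compounds at up to 57 uM. SteadyGlo luminescence gave expression; GF-AFC fluorescence gave viability.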
ATXN viability – reduces viability in counter-screen for ATXN expression inhibitors; 400,000 compounds, 0.49% hits; S2 cells (HEK-293 line with an ATXN2-luciferase reporter) viability, CellTiter-Fluor protease fluorescence, 24 h; Potency, µM (titrated, usually from 56.7 µM), actives largely listed as cytotoxic; note: nearly all actives have a fitted effect of over 40% in size
Numbers without * were called inactive; i = inactive; ? = inconclusive; nt = no result given; [ ] = remark or other dose. Only some compounds are listed: those with a hit (about 17% of all), similar ones and a draw of the others. Calls come from the whole dose curve; as a rule, active = well fitted curve in the direction sought with a large enough effect; inconclusive = small, poorly fitted or top-dose-only effect, or another doubt; inactive = no such curve, though single readings can be large; an effect the other way counts as inactive or inconclusive. Potency is the fitted concentration of half-maximal effect.

SMILES	TGFb inhibitor	TDP1 cell CPT	HepG2 viability	DT40 TDP1 no CPT	ATXN2 expr inh	ATXN viability
CC(C)CC(NC(=O)C(COCc1ccccc1)NC(=O)OC(C)(C)C)C(=O)NN (configuration not stated)	?	-15%	7%	0%	nt	?
COc1ccc(C(=O)Cn2c(Br)nc3c2c(=O)n(C)c(=O)n3C)cc1	-15%	13µM*	-4%	23µM*	-21%	?
CCOC(=O)N1CCC2(CC1)OC(=O)C(C)=C2C(=O)NCc1cccc(F)c1	1%	-5%	-2%	?	nt	nt
CCCN(CCC)c1nc(N)nc(-c2cc(Cl)ccc2OC)n1	-25%	?	-31%	?	-9%	i
CCOC(=O)c1cc2sccc2n1CC(=O)N1c2ccccc2CC1C (configuration not stated)	-1%	18µM*	-31%	21µM*	?	?
CC1(C#N)c2ccccc2C(Br)=CN1C(=O)c1ccccc1 (configuration not stated)	-3%	?	-38%	?	-23%	i
C/C(=C(/OCCOc1ccc(Cl)cc1)c1ccc(Cl)cc1Cl)n1ccnc1	nt	nt	nt	nt	-27%	i
CCCC(=O)N1CCC1(C)C(=O)NS(=O)(=O)c1cccc(Cl)c1 (configuration not stated)	3%	-28%	2%	2%	7%	i
Cn1c(=S)ccc2ccccc21	1%	-19%	8%	-27%	19%	i
COc1ccc(NC(=O)C(NS(=O)(=O)c2cccc3nsnc23)c2ccccc2)cc1 (configuration not stated)	-11%	-25%	-1%	-7%	7%	i
CCN(c1ccc(OC)cc1)S(=O)(=O)c1ccc2[nH]c(=O)ccc2c1	-25%	-15%	-15%	?	2%	i
COc1ccccc1/C=C/C(=O)Nc1ccc2c(c1)CCC2	0%	-27%	-18%	12µM*	130%	i
CC1CCCCN1S(=O)(=O)c1ccc(C(=O)Nc2nnc(C3CC3)o2)cc1 (configuration not stated)	-11%	16µM*	-36%	?	-37%	i
CCOc1ccccc1N(C)C(=O)C1CCN(S(=O)(=O)c2cccc3nonc23)CC1	?	?	0%	13µM*	4%	i
Cc1nc2ccc(NC(=O)c3ccc(C)c(S(=O)(=O)N4CCOCC4)c3)cc2s1	-18%	18µM*	-7%	?	-33%	i
CC(=O)Nc1ccccc1-c1nc2ccccc2n(CC(=O)Nc2ccc(C)c(Cl)c2)c1=O	?	-8%	-78%	-3%	nt	nt
Cc1ccc(-n2c(SCC(=O)NCc3ccco3)nc3c(sc4ccccc43)c2=O)cc1	-7%	?	-6%	?	59%	i
CCc1noc(C)c1C(=O)Oc1ccc(N(C)S(=O)(=O)c2ccccc2)cc1	-3%	23µM*	0%	16µM*	-11%	i
COc1ccccc1N1CCN(C2CCCN(C(=O)c3cc(C4CC4)on3)C2)CC1 (configuration not stated)	-9%	-12%	2%	14%	-11%	i
CC12CCC(=O)N1C(C(=O)Nc1nnc(SCc3ccccc3F)s1)CS2 (configuration not stated)	-11%	-25%	-12%	-21%	64%	i
COC(=O)c1ccc2c(=O)n(CCN3CCOCC3)c(SCC(=O)Nc3ccc(C)cc3)nc2c1	5%	-21%	0%	-16%	3%	i
CCCCNC(=O)C1(C)CCCCN1C(=O)c1ccc(C)c(F)c1 (configuration not stated)	3%	-28%	-21%	-27%	0%	i
O=C(O)C1CCC(NSc2ccccc2[N+](=O)[O-])CC1 (configuration not stated)	-20%	2.9µM*	-76%	2.6µM*	-21%	i
CC(=O)Oc1ccc(N2C(=O)C3C(C2=O)C(C(=O)c2ccc(Cl)cc2)N2CCCC32)cc1 (configuration not stated)	?	?	-29%	18µM*	?	i
CCCCCCN1CCN(C2CN(Cc3cn(Cc4cccc(Cl)c4)nn3)S(=O)(=O)C2)CC1 (configuration not stated)	nt	18µM*	nt	?	-33%	i
SMILES	TGFb inhibitor	TDP1 cell CPT	HepG2 viability	DT40 TDP1 no CPT	ATXN2 expr inh	ATXN viability
CC1CC(C)CN(S(=O)(=O)c2ccc(C(=O)NCc3ccc4c(c3)OCO4)cc2)C1 (configuration not stated)	-15%	16µM*	0%	?	-5%	i
COc1ccc(NC(=O)CSc2c(C(C)C)cnc3c2c(=O)n(C)c(=O)n3C)c(OC)c1	0%	23µM*	-4%	23µM*	nt	nt
Cc1ccc(C)c(NC(=O)C(=O)NCCc2csc(-c3ccc(C(F)(F)F)cc3)n2)c1	0%	-50%	4%	?	nt	nt
CC(=O)N1CCC(=O)Nc2ccc([N+](=O)[O-])cc21	7%	2%	2%	1%	10%[11.3 µM]	i
Cc1c(Cl)cccc1NS(=O)(=O)c1ccc(NS(=O)(=O)c2ccc3c(c2)OCCO3)cc1	16µM*	6%	-42%	-22%	?	i
COc1ccc(NC(=O)N2CCN(c3nc4ccccc4n3C(C)C)CC2)cc1	-1%	?	2%	-28%	-16%	i
C=C1CCC2[C@](C)(CO[C@@H]3O[C@H](CO)[C@@H](O)[C@H](O)[C@H]3O)CCC[C@@]2(C)[C@@H]1CCC1=CCOC1=O (some centres not stated)	1%	-14%	-18%	?	0%	i
C=CCc1c(C)[nH]c2c(OC)cccc2c1=S	-19%	13µM*	-16%	18µM*	-6%	i
CCN1CCN(c2ncc3c(n2)CCN(Cc2cc(F)cc(F)c2)C3)CC1	-15%	15µM*	-1%	15µM*	-10%	i
COc1ccccc1N1CCN(C(=O)c2cc(-c3cccc(Cl)c3)on2)CC1	4%	?	8%	13µM*	0%	i
COc1ccccc1/C=C/C=N/n1c(COc2ccccc2)n[nH]c1=S	?	?	-2%	15µM*	6%	i
CCOc1ccc(C2C(C(N)=O)=C(C)Nc3nc(-c4ccc(OC)cc4)nn32)cc1 (configuration not stated)	-5%	-2%	-5%	-7%	-5%	i
CCOC(=O)c1ccc(-c2ccc3c(c2)CCC3)nc1C	-5%	?	-7%	?	nt	i
COc1cc(-c2nnc3sc(-c4cccs4)nn23)cc(OC)c1OC	-10%	?	2%	12µM*	-20%	i
